aSyn 5UTR act – Activators via SNCA 5'UTR binding, MLPCN. alpha-synuclein 5'UTR reporter, activators screen. 300,000 compounds, 7.1% hits. activity score, % (tested at 7.5 µM), hits read low. AID 1814, 2009; in the data active = activity score below about -60%
Numbers stand for hits; n = inactive. Not all results are given here.

SMILES	aSyn 5UTR act
O=C1CC(c2ccccc2F)c2cc3c(cc2N1)CCC3 (stereo not given)	n
Cc1cc(C)c2c(N)c(C(=O)NNC(=O)c3ccccc3)sc2n1	-107.8
CCCNc1nc(Cl)nc(Nc2ccc(Cl)cc2)n1	-63
CCOc1ccc(N2Cc3ccccc3C2)cc1	-120
Cc1ccc(Cc2cnc(NC(=O)c3cccs3)s2)cc1	-91
O=C(/C=C/c1ccccc1)N1CCC(c2ccccc2)C1 (stereo not given)	-82
Cc1nn(C)c(Sc2ccccn2)c1[N+](=O)[O-]	-87
O=C(Cc1cccs1)NCc1ccc(Cl)cc1Cl	-155
Cc1csc(NC(=O)c2nn(C)c(C)c2[N+](=O)[O-])n1	-122.9
Cc1ccc2nc(NC(=O)CCCC(=O)O)sc2c1	n
c1ccc2oc(-c3ccc4nc[nH]c4c3)nc2c1	-135
COCC(=O)Nc1cc(C(=O)Nc2ccccc2)ccc1Cl	-78.9
Cc1cccc(-n2ncc3c(NCc4ccco4)ncnc32)c1	-549
O=C(Nc1ccc2c(c1)OCO2)C1CCN(S(=O)(=O)c2cccs2)CC1	-64
Cc1ccc(C2CC(c3ccccc3)=NN2C(=S)Nc2ccccc2)o1 (stereo not given)	-65
O=C(O)c1ccccc1C(=O)NNc1cccc(Cl)n1	-108
N=c1c(S(=O)(=O)c2ccc(Br)cc2)cc2c(=O)n3ccccc3nc2n1C1CCCC1	n
NC(=O)c1sc2nc(-c3ccco3)ccc2c1N	-61.8
Cc1ccc(NCC(=O)N=Nc2c(O)[nH]c3ccc([N+](=O)[O-])cc23)cc1	-171.6
Cc1ccc(C(=O)Nc2cc3c(oc2=O)CCCC3=O)cc1	-65
Cc1cc(C)cc(N(C(=O)c2cc3ccccc3oc2=O)C2C=CS(=O)(=O)C2)c1 (stereo not given)	-126
CCc1ccccc1NC(=S)N=Nc1c(O)n(C)c2ccc(S(=O)(=O)N3CCOCC3)cc12	n
Cc1ccc2nc(/C(C#N)=C/c3ccc(O)c(O)c3)[nH]c2c1	-221.6
O=c1c2ccccc2nc(/C=C/c2c[nH]c3ccccc23)n1CCO	-160.0
COc1ccc(OCC(=O)c2c[nH]c3ccccc23)cc1	-90
SMILES	aSyn 5UTR act
O=c1[nH][nH]c(C(F)(F)F)c1C=Nc1ccc(Cl)cc1	-71
Cc1ccc(CNC(=O)C2CC(c3cccc([N+](=O)[O-])c3)=NO2)o1 (stereo not given)	-88
O=[N+]([O-])c1ccc(/C=N/Nc2nc3ccccc3o2)cc1	-186
COc1ccc(/C=C2\CCC(C3CCCC3)C2=O)cc1OC (stereo not given)	-74.8
O=S(=O)(c1ccc(Cl)cc1)N1c2ccccc2Oc2nc3ccccc3nc21	-96.4
Cc1oc(-c2ccc(-c3ccccc3)cc2)nc1CN(C)C1CCOC1 (stereo not given)	-113
S=C(c1ccc(-c2ccccc2)cc1)N1CCOCC1	n
CC1(C(=O)OCC(=O)c2c[nH]c3ccccc23)CC1(Cl)Cl (stereo not given)	-260
CCCc1ccc2oc(C(=O)N(C)Cc3ccn[nH]3)c(C)c2c1	-84.6
Cc1ccc(-c2nn(-c3ccccc3)cc2C=C2C(=O)CC(C)(C)CC2=O)cc1	-94
CC(SCc1ccccc1)C(=O)Nc1ccc2c(c1)OCO2 (stereo not given)	-66
O=S(=O)(Cc1cc(-c2ccc(Cl)cc2)no1)c1ccccc1	-173
CC(Sc1nnc(NCc2ccccc2)s1)C(=O)Nc1ccc2c(c1)C(=O)c1ccccc1C2=O (stereo not given)	-165.0
CCOc1ccc(Nc2nc(N)nc(CCl)n2)cc1	n
O=C(NC12CC3CC(CC(C3)C1)C2)c1ccc(-c2ccc(Cl)cc2)o1	-251
CNc1ccccc(-c2ccc3ccccc3n2)c1=O	-140
Fc1cccc(F)c1/C=N/Nc1ccccn1	-230
CCc1nc(SCc2ccc(Br)cc2)n[nH]1	-88.3
CCCN=C(C)C1=C(O)c2ccccc2C1=O	-94
Cc1ccc(O)c(NC(=O)c2noc3c2CCCCC3)c1	-184
COc1ccccc1C1=NC(c2ccc(C)cc2)N=C1C (stereo not given)	-77.8
CC(=O)C1CCCN(C(=O)c2ccc3oc(CCc4ccccc4)nc3c2)C1 (stereo not given)	-94.0
CC(=O)N1CCN(c2ccc(NC(=O)c3cccc(Cl)c3)cc2)CC1	-122
CCc1ccc(Nc2nnc(SCC(=O)Nc3cccnc3Cl)s2)cc1	-64.4
Cc1nc(NC(=O)CSc2nnnn2C)sc1C	-121
SMILES	aSyn 5UTR act
Cc1cccc(Nc2nnc(SCC3CCCCO3)s2)c1 (stereo not given)	-183.8
O=C(/C=C/NCc1cccnc1)c1ccc(-c2ccccc2)cc1	-81
O=C(Nc1cc(Cl)ccc1-n1cncn1)c1ccc([N+](=O)[O-])o1	-69.9
CCN(CC)S(=O)(=O)c1cccc(C(=O)Nc2ccc(Cl)cn2)c1	-76.1
O=C(CSc1nnc(-c2ccccn2)o1)Nc1cccc(Cl)c1	-194
O=C(Nc1c(Cl)cccc1Cl)c1ccc(-c2ccccc2)cc1	-66
CC(=O)c1c(C)[nH]c(C2=NNC(=NC(C)(C)C)SC2)c1C	-97
Cn1c(/C=C/c2ccc(Cl)cc2)nc2ccccc2c1=O	-181
CC(=O)c1ccc(NCC2COc3ccccc3O2)c([N+](=O)[O-])c1 (stereo not given)	-179.3
Cc1cc(C)nc(NC(=O)c2c(F)c(F)c(F)c(C(=O)Nc3cc(C)cc(C)n3)c2F)c1	-69.7
Cc1c(C(=O)Nc2cccc3cccnc23)oc2ccccc12	-118.4
Cc1ccccc1NC(=O)Nc1ccc2c(c1)OCO2	-129
CCCCOc1ccc(-c2ncc(Cl)cn2)cc1	-89
CN(C)c1ccc(Nc2ncnc3ccc(Br)cc23)cc1	-72
COc1ccc(NC(=O)Nc2ccc3c(c2)OCO3)c(C)c1	-81
c1ccc2cc(-c3csnn3)ccc2c1	-74
CC(C)CCn1cnc2c(cnn2-c2ccc(F)cc2)c1=O	-83
Cc1cccc(N(C)S(=O)(=O)c2ccc(-c3cnc(C4CC4)o3)cc2)c1	n
Cc1ccc(NC(=O)NCc2ccc3c(c2)OCO3)cc1C	-79
Cc1ccc(/C=C/C(=O)Nc2ncc(C)s2)o1	-207
Cc1oc(C(C)(C)C)cc1C(=O)Nc1ccc(C(=O)O)cc1	-93
Nc1c2ccccc2nc2ccccc12	n
CCOc1ccc(S(=O)(=O)N2c3ccccc3CC2C)cc1 (stereo not given)	n
COc1cccc(-c2nc(N3CCN(C)CC3)c3ccccc3n2)c1O	-165
Cn1nnnc1SCc1ccc(C(=O)Nc2ccccc2F)cc1	-86
SMILES	aSyn 5UTR act
COc1ccc(/C=C2/SC(=S)N(CCCC(=O)Nc3ccc(O)cc3)C2=O)cc1	n
c1ccc(-c2noc(CN3CCOCC3)n2)cc1	-63
S=C(Nc1ccc2c(c1)OCCO2)Nc1ccc2c(c1)OCO2	-75
Cc1nn(Cc2ccc(Cl)c(Cl)c2)c(C)c1NC(=O)c1cc(-c2ccc3c(c2)OCO3)on1	n
S=C(Nc1ccc2c(c1)OCO2)Nc1ccccc1Cl	-85
CCCC(=O)Nc1nc2ccc(OC)cc2s1	-132.8
CCOC(=O)c1ccc(NC(=S)Nc2cccc(N)n2)cc1	-146.8
CCOC(=O)c1c(C)[nH]c(C(=O)N/N=C/c2cccc(OC)c2)c1C	-104.3
CC1CCCCN1C(=O)CSc1nc2ccsc2c(=O)n1Cc1ccccn1 (stereo not given)	-120
CN(C)CCCN(C(=O)c1sc2ccccc2c1Cl)c1nc2ccc(F)cc2s1	-98.8
O=C(COC(=O)c1cc2ccccc2oc1=O)Nc1ccc(F)cc1F	-169
